Values joined by “and” are separate entries in the source; they are usually repeats but may differ in a detail not shown here. Equal entries are not always repeated. Records with an inconclusive call do not appear. Values without a mark were called inactive. Active and inactive are the calls of the source. Calls come from the whole dose curve; as a rule, active = well fitted cell-killing curve with a large enough effect in the repeat runs; inconclusive = weak or mixed curves; inactive = flat fitted curve, though single readings scatter.
Assay: qHTS RealTime-Glo MT Cell Viability Assay in HepG2 cells - 16 hour (AID 1224885); note: nearly all actives have a fitted effect of over 50% in size
Settings: RealTime-Glo luminescence; series mostly up to 76.8 µM; activity change, negative = cytotoxic: at the top concentration
Source text: U.S. Tox21 Program National Center for Advancing Translational Sciences [NCATS] NIH Chemical Genomics Center [NCGC] U.S. Environmental Protection Agency [EPA] National Institutes of Environmental Health Sciences [NIEHS] National Toxicology Program [NTP] U.S. Food and Drug Administration [FDA] Tox21 Assay Overview: Measure of cell viability is critical in the cell-base assay. Analysis of cell viability is necessary for the characterization of cell responses to cytotoxic drugs and environmental stress. A RealTime-Glo MT Cell Viability Assay to monitor cell viability in real time of continues cell culture during 40 hours of compound treatment was used to screen Tox21 10K library compounds in HepG2 cells. The RealTime-Glo MT Cell Viability Assay is a nonlytic, homogeneous, bioluminescent method to measure cell viability in real time using a simple, plate-based method. The assay involves adding NanoLuc luciferase and a cell-permeant prosubstrate to cells in culture. Viable cells reduce the proprietary prosubstrate to generate a substrate for NanoLuc luciferase. This substrate diffuses from cells into the surrounding culture medium, where it is rapidly used by the NanoLuc Enzyme to produce a luminescent signal. The signal correlates with the number of viable cells, making the assay well suited for cytotoxicity studies.
Tox21 Assay Protocol Summary: The mixture of HepG2 cell suspension and reagents were dispensed at 600cells/6 ul/well in 1536-well tissue culture treated black solid bottom plates using a Multidrop dispenser. After the assay plates were incubated at a 37 C/5% CO2 incubator for 5 hours, 23 nL of compounds dissolved in DMSO, positive and negative controls was transferred to the assay plate by a pintool work station. The plates were incubated at 37 C for 40 hours. The luminescence intensity were measured at 0h, 8h, 16h, 24h, 32h and 40h time points using ViewLux plate reader during compound treatment.
% is set by controls: 0 for no effect and ±100 for the full control effect; potency is the fitted concentration of half-maximal effect.

Row | SMILES | activity change, negative = cytotoxic | Potency
1 | NC(=O)N1C(=O)C(C(=O)c2cc(Cl)cs2)c2cc(F)c(Cl)cc21 (stereo not given) | -15% | –
2 | CCCCN1C(=O)[C@@H]([C@H](O)C2CCCCC2)NC(=O)C12CCN(Cc1ccc(Oc3ccc(C(=O)O)cc3)cc1)CC2 | -4.65% | –
3 | C/C=C(\C)C(=O)OCc1ccccc1 | -5.16% | –
4 | OCCN1CCN(CC/C=C2/c3ccccc3Sc3ccc(C(F)(F)F)cc32)CC1 | – | 23.9 µM (active)
5 | CCCCCCCCNC(C)C(O)c1ccc(SC(C)C)cc1 (stereo not given) | – | 15.1 µM (active)
6 | COc1cc(-c2ccc(N=C=O)c(OC)c2)ccc1N=C=O | -10% [at 35.3 µM] | –
7 | COCCCC/C(=N\OCCN)c1ccc(C(F)(F)F)cc1 | -15.6% [at 35.3 µM] | –
8 | CCN(CC)CCCC(C)Nc1c2ccc(Cl)cc2nc2ccc(OC)cc12 (stereo not given) | – | 9.52 µM (active)
9 | Cc1onc(-c2ccccc2Cl)c1C(=O)N[C@@H]1C(=O)N2[C@@H]1SC(C)(C)[C@@H]2C(=O)O | 2.89% [at 35.3 µM] | –
10 | CCCCCCCCCCCCCCCC[N+](C)(C)CCN(Cc1ccc(OC)cc1)c1ncccn1 | – | 8.49 µM (active)
11 | C=CC(=O)OCC(CO)(COC(=O)C=C)COC(=O)C=C | – | 13.9 µM (active) and 11 µM (active)
12 | O=c1[nH]sc2ccccc12 | – | 21.9 µM (active)
13 | O=C(NOCC1CC1)c1ccc(F)c(F)c1Nc1ccc(I)cc1Cl | -23.7% [at 35.3 µM] | –
14 | O=c1cccccc1O | -0.98% | –
15 | ON=C1CCCC1 | -12.5% | –
16 | CN(C)C(=O)C1(N2CCCCC2)CCN(CC[C@@]2(c3ccc(Cl)c(Cl)c3)CN(C(=O)c3ccccc3)CCO2)CC1 | – | 36.3 µM (active)
17 | O=C(Nc1cccc([N+](=O)[O-])c1)c1cc2ccccc2cc1O | -21.9% | –
18 | Oc1cc2ccccc2c2ccccc12 | – | 11 µM (active)
19 | COc1cc(-c2nc(NC(=O)c3cc4cc(C)cc(C)c4n3CC(=O)O)sc2CCC2CCCCC2)c(OC)cc1Cl | – | 35.7 µM (active)
20 | CNCc1cc(F)ccc1Oc1ccc(Cl)c(Cl)c1 | – | 49 µM (active)

Row | SMILES | activity change, negative = cytotoxic | Potency
21 | CN(C/C=C/C#CC(C)(C)C)Cc1cccc2ccccc12 | -5.79% [at 35.3 µM] | –
22 | Nc1ccc2c3c(cccc13)-c1ccccc1-2 | -20.8% | –
23 | CCCCCCCCCCCC(=O)NCCCN(C)C | – | 49 µM (active)
24 | CCCCN(CCCC)c1ccc(C(=O)c2ccccc2C(=O)O)c(O)c1 | -6.29% | –
25 | CCCCCCCC[P+](CCCCCCCC)(CCCCCCCC)CCCCCCCC | – | 17.3 µM (active)
26 | Cc1oc(-c2ccccc2)nc1CCC(=O)c1ccc(CC2SC(=O)NC2=O)cc1 (stereo not given) | -10.4% [at 35.3 µM] | –
27 | CC(C)C(C)(C)C(C)(C)C(C)(C)S | 0.14% | –
28 | CCN(C(=O)N(CC)c1ccccc1)c1ccccc1 | -3.77% | –
29 | NC(=O)C1(N2CCCCC2)CCN(CCCN2c3ccccc3CCc3ccc(Cl)cc32)CC1 | – | 23.9 µM (active)
30 | CCCCC(CC)COC(=O)c1ccccc1C(=O)O (stereo not given) | 5.02% | –
31 | Cc1cc(CCN2CCN(c3nsc4ccccc34)CC2)cc2c1NC(=O)CC2(C)C | – | 54.9 µM (active)
32 | O=CC=C(c1ccccc1)c1ccccc1 | -20.6% | –
33 | N#CC1(c2ccc(F)cc2)CCC(=O)CC1 | 1.19% [at 35.3 µM] | –
34 | CCCCCCCC[N+](CCCCCCCC)(CCCCCCCC)CCCCCCCC | – | 24.5 µM (active)
35 | CCCN(CCC)c1c([N+](=O)[O-])cc(C(F)(F)F)c(N)c1[N+](=O)[O-] | – | 48.9 µM (active)
36 | Cc1cc(O)c(C(C)(C)C)cc1Sc1cc(C(C)(C)C)c(O)cc1C | – | 48.9 µM (active)
37 | Cc1ccc(-n2nc(C(C)(C)C)cc2NC(=O)Nc2ccc(OCCN3CCOCC3)c3ccccc23)cc1 | -14% [at 35.3 µM] | –
38 | CC(C)(C)CC(C)(C)c1ccc(OCCOCC[N+](C)(C)Cc2ccccc2)cc1 | – | 54.9 µM (active) and 21.3 µM (active)
39 | NC(=O)CC[C@@H]1NC(=O)[C@H](Cc2ccccc2)NC(=O)[C@H](Cc2ccc(O)cc2)NC(=O)CCSSC[C@@H](C(=O)N2CCC[C@H]2C(=O)N[C@@H](CCCN=C(N)N)C(=O)NCC(N)=O)NC(=O)[C@H](CC(N)=O)NC1=O | 0.272% [at 35.3 µM] | –
40 | CC(=O)N1CCN(c2ccc(OC[C@H]3CO[C@](Cn4ccnc4)(c4ccc(Cl)cc4Cl)O3)cc2)CC1 | – | 49 µM (active)

Source: PubChem BioAssay (Tox21)
